Source: PubChem BioAssay (NCI)
About 83,000 compounds went through this panel and 20% of them were active in at least one assay; those are over-represented in the sample as a whole.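 How to read the values: 0–100, growth inhibition (40 = 60% inhibited); 0, no net growth; -100 to 0, cell death (-40 = 40% of starting cells died; -100 = all dead).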 Unmarked numbers belong to inactive results. The source made the active and inactive calls. How the source made its calls: active means growth percent below 10; inactive means the rest.

Columns and labels:
Assay in all cases: NCI-60 one-dose screen, 48 h (100 = growth as untreated, 0 = no growth, -100 = all killed)
Details in all cases: 10 µM unless noted
SK-MEL-2 melanoma = system: SK-MEL-2 melanoma
EKVX NSCLC = system: EKVX NSCLC
SN12C renal = system: SN12C renal
UO-31 renal = system: UO-31 renal
TK-10 renal = system: TK-10 renal
CAKI-1 renal = system: CAKI-1 renal
A498 renal = system: A498 renal
CCRF-CEM leukemia = system: CCRF-CEM leukemia
MOLT-4 leukemia = system: MOLT-4 leukemia
ACHN renal = system: ACHN renal

Compound	growth (SK-MEL-2 melanoma)	growth (EKVX NSCLC)	growth (SN12C renal)	growth (UO-31 renal)	growth (TK-10 renal)	growth (CAKI-1 renal)	growth (A498 renal)	growth (CCRF-CEM leukemia)	growth (MOLT-4 leukemia)	growth (ACHN renal)
CC(=O)c1ccccc1NC(=O)C(C)(c1ccccc1)c1ccccc1	70%	92.7%	108%	81.7%	110%	108%	-17.9% (active)	77.4%	62%	–
COc1ccc2nc(NC(=O)CN3CCn4c(nnc4C(F)(F)F)C3)sc2c1	106%	73.1%	92.2%	80.6%	97.5%	77.7%	–	86.5%	95.8%	90.7%
COc1ccc(C2CC(c3ccc4c(c3)OCO4)=NN2C=O)cc1 (stereo unspecified)	100%	91.7%	106%	87.4%	93.4%	102%	91.2%	93.9%	101%	–
Oc1ccccc1/C=N/N1CCCCCC1	103%	115%	93.6%	83.1%	103%	–	–	76%	–	105%
Cc1cc(C)nc(NS(=O)(=O)c2ccc(Nc3nc4nc(SCc5ccccc5)nc(-c5ccc(O)cc5)c4c(=O)[nH]3)cc2)n1	92%	96%	102%	97%	105%	85.9%	90.7%	71.2%	73.8%	–
O=C(NCCCl)NCCN1c2nc3ccccc3cc2Sc2cc3ccccc3nc21	40.5%	54.7%	67.3%	-5.97% (active)	99.2%	248%	–	20.5%	-9.47% (active)	64.8%
CNNc1ncnc2c1cnn2-c1ccc(S(N)(=O)=O)cc1	98.3%	106%	105%	94.3%	102%	–	112%	81.6%	86.6%	93%
O=C1C=CC(=O)N1c1ccccn1	109%	118%	96.2%	97.1%	113%	104%	95.8%	105%	66.6%	–
COCCOCCOCCOCCOc1ccc2c(c1)C(=O)c1nc3ncccc3c(=O)n1-2	6.22% (active)	10.5%	-93% (active)	-7.56% (active)	-77.4% (active)	–	-100% (active)	5.42% (active)	-28.7% (active)	-19.5% (active)
O=C1Nc2ccc(Cl)cc2/C1=C/c1cccs1	108%	68.3%	87.9%	44.8%	120%	79.5%	97.5%	102%	91%	–
O=C(Nc1ccccc1)c1cc(-n2cnc([N+](=O)[O-])c2)cc(-n2cnc([N+](=O)[O-])c2)n1	103%	107%	103%	92.3%	112%	–	114%	89.3%	94.2%	100%
COc1ccc(OC)c(CCn2cncc2-c2c[nH]c3cc(Br)ccc23)c1	7.7% (active)	35.3%	49.5%	39.5%	45.9%	35.5%	–	36.8%	16.2%	58.3%
CSc1nc(N)c2c(n1)N(C)C=NS2(=O)=O	123%	113%	99.3%	87.1%	109%	98.2%	–	94.4%	107%	99%
COc1cc2c(cc1OC)C(=O)/C(=C/c1cccc(OCC(=O)c3ccccc3)c1)C2	44.1%	94.4%	88.8%	-19.2% (active)	122%	93.4%	103%	38%	55.3%	–
Cc1ccc(-c2csc(N)n2)cc1	107%	104%	96%	88.6%	97.2%	99.2%	–	92%	90.3%	97.7%
CCc1ccc(-c2nc(SCC(=O)NC3CCCCC3)n[nH]2)cc1	10.2%	42.1%	76.4%	69.8%	88.8%	85.9%	86.4%	55.3%	61.6%	–

Compound	growth (SK-MEL-2 melanoma)	growth (EKVX NSCLC)	growth (SN12C renal)	growth (UO-31 renal)	growth (TK-10 renal)	growth (CAKI-1 renal)	growth (A498 renal)	growth (CCRF-CEM leukemia)	growth (MOLT-4 leukemia)	growth (ACHN renal)
Cn1c(=O)c2[nH]c(=S)n(Cc3ccccc3)c2n(C)c1=O	104%	125%	99%	91.4%	104%	111%	–	113%	81.9%	96.1%
O=C(O)C1C(c2ccccc2)c2ccccc2C(O)C1CO (stereo unspecified)	98.7%	119%	98.1%	78.2%	102%	112%	–	92.9%	104%	97.3%
O=C1C2C(C(=O)N1CC[Se][Se]CCN1C(=O)C3C(C1=O)[C@H]1C=C[C@@H]3C1)[C@H]1C=C[C@@H]2C1 (stereo partly specified)	-53.3% (active)	-56% (active)	3.39% (active)	-84.4% (active)	-70.2% (active)	-87.7% (active)	–	2.3% (active)	1.28% (active)	-52.2% (active)
COc1ccc2c(c1)[n+](=O)c(/C=C/C(=O)c1cc(OC)c(OC)c(OC)c1)c(C)n2[O-]	56%	71.3%	40.5%	49.1%	62.9%	–	99.3%	-25.9% (active)	–	47.7%
O=[N+]([O-])c1ccc2[nH]cc(-c3c4ccccc4cc4[nH]c5ccc([N+](=O)[O-])cc5c34)c2c1	2.23% (active)	39.4%	36.7%	13.2%	58.7%	25.3%	–	7.25% (active)	6.8% (active)	15.4%
CCN(CC)c1ccc(/C=C/C(=O)c2cccc(NS(C)(=O)=O)c2)cc1	83.1%	57.6%	40.3%	37.2%	25.6%	–	22.8%	13.3%	8.78% (active)	37.7%
CCCCCCCCCCN1CCC(N2CCCCC2)CC1	-19.9% (active)	37.4%	45.4%	-86.7% (active)	25.2%	–	74.2%	6.95% (active)	-26% (active)	38.2%
COc1ccc(/C=C/C(=O)c2cccc(NS(C)(=O)=O)c2)cc1	114%	94.6%	82.8%	48.6%	92.2%	–	101%	1.69% (active)	40.8%	93.4%
CC(=O)Nc1ccc(C(=O)COc2ccc(/C=C3\CCc4ccccc4C3=O)cc2)cc1	77.8%	99.8%	103%	33.2%	112%	94.8%	–	89.4%	78.8%	103%
NS(=O)(=O)c1ccc(-n2ncc3c(NC4CCCCC4)ncnc32)cc1	103%	102%	97.5%	0.88% (active)	107%	39.6%	106%	82.3%	72.6%	–
Nc1ccccc1-c1ccn[nH]1	83.5%	87%	87.9%	50.9%	119%	68.4%	103%	97.4%	98.7%	–
COc1cc(/C=N/OC(=O)Nc2ccccc2)cc(OC)c1OC	115%	117%	94.4%	69%	99%	110%	–	98.1%	100%	107%
CCSc1ncc(Br)c(Sc2nc(N)nc3nc[nH]c23)n1	73.1%	36.7%	80.9%	70%	72.7%	57.7%	95.9%	12.5%	3.06% (active)	–
O=C(Nc1ccccc1)P(=O)(O)c1ccccc1	118%	113%	92.1%	76.9%	107%	117%	–	120%	95%	93.9%
C[C@]12CCC(=O)C=C1CCC1C2[C@@H](O)C[C@@]2(C)C1CC[C@]2(O)C(=O)COC(=O)CCC(=O)O (stereo partly specified)	123%	78.7%	57.2%	84.1%	–	81.1%	118%	64.9%	115%	102%
